In the library only some 3.1% were active in any assay of this set; here they are far more common.
BRCT inh green – BRCA1 BRCT-phosphoprotein interaction inhibition | hit rate 0.05% among 75,000 | Potency, µM (top dose mostly 76.9 µM), inactives show at the highest dose activity change, negative = inhibition, most hits filed as inhibitors | BRCA1 BRCT-phosphopeptide binding, green fluorescence polarization;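 further: potency means the concentration at half of the fitted maximal effect; plate controls were peptide without protein for full effect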
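Fluorescence polarization: His-tagged BRCT (~35 kDa BRCA1 C-terminus, 250 nM) bound to 100 nM fluorescein-labeled phosphorylated 10-aa BACH1 peptide, pH 7.3 phosphate buffer with DTT and Tween 20. Compounds incubated 12 min at room temperature; inhibition read as lowered polarization.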
Tau filament bind – binders of human tau filaments. P10636. recombinant tau filaments, thioflavin S fluorescence, 15 h; filaments grown with octadecylsulfate alongside compound. Potency, µM (series often up to 57.1 µM), without a hit: top-dose activity change, negative = inhibition. hit rate 2% among 71,000. AID 596;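 further: potency means the concentration at half of the fitted maximal effect; on the % scale 0 is the no-effect control and ±100 the full control effect; actives lower thioflavin S fluorescence by blocking filaments or displacing dye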
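Thioflavine S fluorescence (ex 450, em 510 nm) reports filaments formed from 1 uM human tau plus 30 uM ODS over 15 h at 37 C (10 mM HEPES pH 7.4, 100 mM NaCl, 5 mM DTT); compounds displacing dye or blocking filaments lower signal.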
Pol III holo inh – blocks replication by bacterial DNA polymerase III holoenzyme; reconstituted DNA polymerase III holoenzyme replication, biochemical; Potency, µM (top dose mostly 57.1 µM), for the others: top-dose activity change, negative = inhibition; hit rate 0.25% among 71,000; AID 603; further: potency means the concentration at half of the fitted maximal effect; on the % scale 0 is the no-effect control and ±100 the full control effect
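Reconstituted *E. coli* holoenzyme (0.35 nM Pol III, 1 nM beta, 154 nM SSB, 2 nM primase) was preincubated with compound for 15 min at RT. Synthesis on 1.4 nM ssM13Gori ran 35 min, then was stopped with PicoGreen/EDTA and read as dsDNA fluorescence.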
YjeE inh – inhibitors of E. coli YjeE (TsaE) | P0AF67 | purified YjeE enzyme, qHTS inhibition assay | Potency, µM | hit rate 0.05% among 71,000 | AID 605
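Fluorescence polarization of a BODIPY Texas Red–ADP probe (2 uM) bound to purified YjeE (10 uM) was read after 15 min room-temperature incubation with compounds. Loss of polarization marks inhibitors; ADP serves as titrated control.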
BRCT PPI red – disrupts BRCA1 BRCT binding to phosphoprotein, red fluorophore readout; P38398; BRCT-phosphopeptide binding, red fluorescence polarization; Potency, µM (highest dose often 76.9 µM), inactives show at the highest dose activity change, negative = inhibition, actives largely listed as inhibitors; hit rate 0.03% among 75,000; AID 892; further: on the % scale 0 is the no-effect control and ±100 the full control effect
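Fluorescence polarization: 100 nM His-tagged BRCA1 BRCT with 100 nM TAMRA-labelled phospho-BACH1 decapeptide, phosphate buffer pH 7.3 with 150 mM NaCl, DTT, 0.01% Tween 20; 12 min RT. Binding inhibition seen as FP decrease.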
ALOX15 inhib – inhibitors of human 15-lipoxygenase (ALOX15) | Potency, µM (titrated, usually from 57.1 µM), for the others: at the highest dose activity change, negative = inhibition, actives largely listed as inhibitors | hit rate 1.4% among 74,000 | P16050 | purified 15hLO-1, xylenol orange hydroperoxide absorbance; further: potency means the concentration at half of the fitted maximal effect; on the % scale 0 is the no-effect control and ±100 the full control effect; nearly all actives have a fitted effect of over 55% in size
Target sequence (P16050 whole entry, looked up): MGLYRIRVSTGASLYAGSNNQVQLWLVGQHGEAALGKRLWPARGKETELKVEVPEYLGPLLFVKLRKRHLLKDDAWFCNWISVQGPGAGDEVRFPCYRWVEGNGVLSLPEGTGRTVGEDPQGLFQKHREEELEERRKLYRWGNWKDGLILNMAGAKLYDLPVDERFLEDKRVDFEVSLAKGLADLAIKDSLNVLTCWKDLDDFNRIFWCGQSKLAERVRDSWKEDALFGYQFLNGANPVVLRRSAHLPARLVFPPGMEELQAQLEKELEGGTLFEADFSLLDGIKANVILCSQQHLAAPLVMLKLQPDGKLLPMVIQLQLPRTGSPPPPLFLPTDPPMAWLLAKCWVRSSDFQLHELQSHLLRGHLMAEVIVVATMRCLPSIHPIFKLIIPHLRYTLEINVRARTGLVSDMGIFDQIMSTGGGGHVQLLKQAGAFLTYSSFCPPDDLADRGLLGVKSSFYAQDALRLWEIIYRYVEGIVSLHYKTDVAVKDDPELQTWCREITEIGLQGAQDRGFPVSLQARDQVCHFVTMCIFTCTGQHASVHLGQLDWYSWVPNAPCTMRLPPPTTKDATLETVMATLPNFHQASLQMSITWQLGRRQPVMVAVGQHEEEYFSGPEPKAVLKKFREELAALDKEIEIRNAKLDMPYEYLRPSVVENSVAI
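Purified human 15hLO-1 (40 nM) in 25 mM Hepes pH 7.5, 0.01% Triton X-100, preincubated 15 min RT with compound, then 50 uM arachidonic acid for 6 min. Hydroperoxide read by ferrous/xylenol orange, 30 min; 573/405 nm absorbance ratio gave progress.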
Starred values were filed as active, the others as inactive; i = inactive; ? = inconclusive; · = no result given; ! = not confirmed by another sample; [ ] = dose if it differs, or a comment. The call rests on the fitted dose curve; in most records, active means well fitted curve in the direction sought with a large enough effect; inconclusive means small, poorly fitted or top-dose-only effect, or another doubt; inactive means no such curve, though single readings can be large; an effect the other way counts as inactive or inconclusive.

SMILES	BRCT inh green	Tau filament bind	Pol III holo inh	YjeE inh	BRCT PPI red	ALOX15 inhib
C=C1CC[C@@H]2O[C@]2(C)CC[C@@H]2[C@H]1CC2(C)C	·	-19%	0%	i	·	·
CCC(CC)c1nnc(NC(=O)c2c(-c3ccccc3)noc2C)s1	0%	-10%	-1%	i	1%	-16%
CCCCCSc1nnc(-c2cc(Br)ccc2N)c(=O)[nH]1	0%	10µM*	-8%	i	-2%	-8%
Cc1nc(-c2ccccc2)sc1C(N)=O	-1%	5%	-13%	i	0%	9%
COc1cc([C@H](O)C(=O)O)ccc1O	-2%	-1%	18%	i	1%	13%
CCCn1c(=C(C#N)C#N)s/c(=C2\C=Cc3ccccc3N2CC)c1=O	-2%	-20%	-5%	i	-2%	3%
Cc1ccc(NC(=O)C2CC=CCC2C(=O)N2CCCCC2)cc1 (stereo not drawn)	-1%	-1%	-2%	i	-1%	-2%
COc1ccccc1-c1cncnc1Nc1ccc(F)cc1	1%	-1%	-1%	i	0%	-15%
CC(=O)N1CCN(c2ccc(NC(=O)COc3ccc(Cl)cc3Cl)cc2)CC1	0%	-18%	-2%	i	2%	-8%
Cn1c(=O)c(-c2cc(F)cc(F)c2)nc2cnc(N3CCNCC3)nc21	-2%	5µM*	-3%	i	1%	2%
NS(=O)(=O)c1ccc(N=Nc2ccc[nH]c2=O)cc1	-1%[15.4 µM]	0%[11.4 µM]	-1%[11.4 µM]	i	0%[15.4 µM]	3.2µM*
CC1(C)O[C@@H]2C[C@H]3[C@H]4C[C@H](F)C5=CC(=O)C=C[C@@]5(C)[C@@H]4[C@H](O)C[C@]3(C)[C@]2(C(=O)CO)O1	-3%[34.4 µM]	-19%[25.6 µM]	-6%[25.6 µM]	i	0%[34.4 µM]	17%[25.6 µM]
COc1ccc(C2c3c(oc4ccccc4c3=O)C(=O)N2c2ccccn2)cc1 (stereo not drawn)	-1%	131%	-2%	i	0%	4%
CNC(=O)[C@@H]1O[C@@H](n2cnc3c(NCc4cccc(I)c4)ncnc32)[C@H](O)[C@@H]1O	-3%	6%	-3%	i	-1%	-4%
Cc1ccc(C2C(C#N)=C(N)Oc3c2oc(CO)cc3=O)o1 (stereo not drawn)	2%	12%	-15%	i	-5%	-16%
CCN(CC)CCOC(=O)C1(c2ccc([N+](=O)[O-])cc2)CCCC1	-6%	13µM*!	1%	i	-1%	?
COc1ccc(OC)c([C@H]2Nc3ccccc3NC3=C2C(=O)CC(C)(C)C3)c1Br	·	-29%	2%	i	·	·
CC(=O)Nc1ccc(C2C(C)CCC3C(=O)N4C(CCC(C)[C@@H]4c4ccc(NC(C)=O)cc4)C(=O)N32)cc1 (stereo partly drawn)	-2%[15.4 µM]	·	·	·	0%[15.4 µM]	-6%[11.4 µM]
CC(C)(CN)SCc1ccccc1	-1%[15.4 µM]	-2%[11.4 µM]	-4%[11.4 µM]	i	-1%[15.4 µM]	14%[11.4 µM]
Cc1ccc(CNc2ccc(O)cc2)cc1	0%	10µM*	-14%	i	-10%	?
CS(=O)(=O)N1CCC2(CC1)CN(c1ccc(-c3ccccc3)cc1)C2	-4%	-5%	-3%	i	0%	-24%
c1ccc2c(CN3CCN(Cc4c[nH]c5ccccc45)CC3)c[nH]c2c1	0%[15.4 µM]	-8%[11.4 µM]	0%[11.4 µM]	i	-2%[15.4 µM]	9%[11.4 µM]
CN(C)c1ccc(-c2cncnc2Nc2ccc(F)cc2)cc1	0%	-10%	3%	i	-1%	2.5µM*
CCC1(C)Nc2ccccc2C(=O)N1O (stereo not drawn)	-2%	-6%	0%	i	1%	2%
O=C1c2ccccc2N(Cc2ccc(Cl)cc2)C2=NCCN12	-1%	·	·	·	-1%	-10%
SMILES	BRCT inh green	Tau filament bind	Pol III holo inh	YjeE inh	BRCT PPI red	ALOX15 inhib
c1ccc2c(c1)OCC(c1nnc3sc(-c4cnccn4)nn13)O2 (stereo not drawn)	0%	25µM*	-5%	i	1%	?
COC(=O)C1=C(C)NC(C)=C(C(=O)OC)C1c1ccc(N(C)C)cc1	-1%	-14%	-4%	i	1%	-11%
COc1ccccc1-c1cncnc1NCCNC(C)=O	-1%	-16%	-4%	i	0%	10µM*
CCOc1ccc(C2C(C#N)=C(N)SC(N)=C2C#N)c(OCC)c1	131%	63%	2%	i	0%	10µM*
CCN(CCCNC(=O)CCCN1C(=O)COc2ccc(C)cc21)c1cccc(C)c1	-2%	16µM*	-2%	i	-2%	?
O=C(O)[C@@H]1CCCNC1	0%[34.4 µM]	-4%[25.6 µM]	2%[25.6 µM]	i	-1%[34.4 µM]	-1%[25.6 µM]
COc1ccc(NC(=O)COc2ccccc2)c(OC)c1	-2%	4%	-2%	i	0%	1%
O=C(Nc1ccc(Br)cn1)c1ccc2nccnc2c1	0%	16µM*	0%	i	2%	-16%
O=C(c1[nH]o[n+](=O)c1C(=O)c1csc2ccccc12)c1csc2ccccc12	0%[15.4 µM]	2%[11.4 µM]	10%[11.4 µM]	i	0%[15.4 µM]	-15%[11.4 µM]
COC(=O)c1ccc2c(c1)N(Cc1nc(-c3ccc(Cl)cc3)oc1C)C(=O)C1CCCN21 (stereo not drawn)	-3%	36%	-4%	i	0%	?
CN1CCN(Cc2c(C#N)c3ccccc3n2C)CC1	-1%	11%	-7%	i	-1%	0%
O=[N+]([O-])c1cc(Cl)cc2c1nc(NCCO)c1ccccc12	-2%[15.4 µM]	4µM*	7%[11.4 µM]	i	0%[15.4 µM]	-15%[11.4 µM]
CCOC(=O)c1sc2nc(-c3ccco3)c3c(c2c1N)CC(C)(C)OC3	1%	13µM*	-9%	i	0%	16µM*
CC1=C(/C=C/C(C)=C/C=C/C(C)=C\C=O)C(C)(C)CCC1	1%	6.3µM*	-6%	i	-2%	-28%
COc1cc(CN2CCC(C(=O)NC3CCCC3)CC2)cc(OC)c1O	0%	7%	-2%	i	-2%	25µM*
COc1ccc(S(=O)(=O)N2c3ccc(Cl)cc3[C@](O)(c3ccccc3Cl)[C@@H]2C(=O)N2CCC[C@H]2C(N)=O)cc1OC	-3%	·	·	·	1%	16µM*
O=C(O)CCC(C(=O)O)n1c(O)c(C2=c3ccccc3=NC2=O)sc1=S (stereo not drawn)	-2%	-4%	-5%	i	0%	10µM*

Screening data as filed in PubChem.
